PubChem BioAssay (NCI)
About 79,000 compounds went through this panel and 15% of them were active in at least one assay; those are over-represented in the sample as a whole. Cut-off read from the data, not from the text of the source: active = growth inhibition above about 70%; inactive = the rest.

Tests used:
[1] = NCI Yeast Anticancer Drug Screen. Data for the rad50 strain (AID 155);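 note: 0% = growth of vehicle-only cultures of the same strain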; settings: S. cerevisiae rad50 strain growth inhibition, stronger effect = higher value; at 50.0 µM unless noted
Procedure, shortened: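 A DNA repair-deficient yeast mutant serves as the test organism; compound-induced growth inhibition is calculated against vehicle-treated cells.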

[2] = NCI Yeast Anticancer Drug Screen. Data for the mec2-1 strain (AID 157); settings: S. cerevisiae mec2-1 strain, stronger effect = higher value; at 50.0 µM unless noted
Procedure, shortened: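 Readout is yeast growth inhibition, normalised to vehicle-treated controls, in the mec2-1 strain exposed to compound.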

[3] = NCI Yeast Anticancer Drug Screen. Data for the sgs1 mgt1 strain (AID 161);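 note: 0% = growth of cultures given vehicle only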; settings: S. cerevisiae sgs1 mgt1 strain, stronger effect = higher value; at 50.0 µM unless noted
Procedure, shortened: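 Compounds are added to genetically altered yeast, and growth is compared with cultures given vehicle alone to give percent inhibition.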

[4] = NCI Yeast Anticancer Drug Screen. Data for the cln2 rad14 strain (AID 165);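 note: 0% = growth equal to vehicle treated cultures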; settings: S. cerevisiae cln2 rad14 strain, stronger effect = higher value; at 50.0 µM unless noted
Procedure, shortened: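 Relative to vehicle controls, growth inhibition of compound-treated cln2 rad14 yeast was recorded.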

[5] = NCI Yeast Anticancer Drug Screen. Data for the bub3 strain (AID 167); settings: S. cerevisiae bub3 mutant strain, stronger effect = higher value; at 50.0 µM unless noted
Procedure, shortened: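 Inhibition values come from growth of compound-treated mutant yeast normalised to vehicle-treated controls.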

[6] = NCI Yeast Anticancer Drug Screen. Data for the mlh1 rad18 strain (AID 175); settings: S. cerevisiae mlh1 rad18 strain growth inhibition, stronger effect = higher value; at 50.0 µM unless noted
Procedure, shortened: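 Test agents were incubated with a yeast strain of defined genotype (DNA damage repair defect). Inhibition of growth was derived by comparison with vehicle-exposed cultures.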

Measured: growth inhibition

CC1=C(C#N)C(=C(C#N)C#N)OC1(C)Cc1ccccc1 (stereo not drawn)
inactive: [1] 8.25% | [2] 6.35% | [3] 24.6% | [4] 8.55% | [5] 2.85% | [6] 33.1%

O=C1c2ccccc2C(=O)N1CCCCCCCCCCN1C(=O)c2ccccc2C1=O
inactive: [1] 33% | [2] -10.3% | [3] 17.3% | [4] 2.75% | [5] -3.75% | [6] -7.15%

C1=C(N2CCCC2)C(=[N+]2CCCC2)C(N2CCCC2)=C1
inactive: [1] 3.65% | [2] -2.45% | [3] 5.55% | [4] -7.25% | [5] 1.5% | [6] 9.15%

Nc1sc(=S)[nH]c1-c1ccccc1
inactive: [1] 20.1% | [2] 10.7% | [3] -24.9% | [4] -30.8% | [5] -11% | [6] 11.1%

CC1CC1C(N)C1CC1C (stereo not drawn)
inactive: [1] 10.3% | [2] 3.15% | [3] -1.95% | [4] 23.9% | [5] 10.8% | [6] 8.3%

CC(=O)N1C(=O)C2(c3ccccc31)c1cccc3c1C(=C1C(=O)OC(=O)C12)C(=O)N3C(C)=O (stereo not drawn)
inactive: [1] 64.5% | [2] 22.4% | [3] 52.3% | [4] 9.55% | [5] 8.85% | [6] 48.1%

S=C(NCc1cccc(Cl)c1)Nc1ccccc1
inactive: [1] -4.65% | [2] 27.9% | [3] 14.2% | [4] -24.9% | [5] 29.6% | [6] 24.4%

Cc1cc(Cl)ccc1NC(=O)Oc1ccc(C#N)cc1
inactive: [1] -13.8% | [2] -18.4% | [3] -25.2% | [4] -10.6% | [5] -17.1% | [6] -19.4%

CCSc1nc2n(c(=S)n1)CCN2C
inactive: [1] 15.4% | [2] -3.5% | [3] 13.8% | [4] 6.5% | [5] 22.6% | [6] 18.2%

Nc1nc(Cl)cc(NCCCCCCCCNc2cc(Cl)nc(N)n2)n1
inactive: [1] -2.3% | [2] -1.65% | [3] -7.35% | [4] -7.8% | [5] -3.95% | [6] -3.55%

COc1ccc(NC(=O)CC(=O)N2N=C(N3c4ccccc4Sc4ccccc43)CC2c2ccccc2)cc1 (stereo not drawn)
inactive: [1] 8.65% | [2] -4.1% | [3] 0.8% | [4] 14.2% | [5] 4.8% | [6] -3.6%

CC/C(CC(=O)CCC(=O)Nc1ccc(C)c(C)c1)=N\NC(=O)c1cc2ccccc2cc1O
inactive: [1] 45.2% | [2] 22.9% | [3] -13.4% | [4] -5.2% | [5] 44.6% | [6] 34.4%

NCCCc1nonc1C(=O)O
inactive: [1] -15.2% | [2] -39.4% | [3] -3.85% | [4] -4.05% | [5] -7.3% | [6] -13.3%

Cc1cc(C)c(S)c(C)c1.[Cu+2]
inactive: [1] -29.1% | [2] -10.3% | [3] -5.85% | [4] -53.2% | [5] -28.9% | [6] -2.55%

CC(C)(C)COB(OCC(C)(C)C)OCC(C)(C)C
inactive: [1] -2.8% | [2] -13.2% | [3] 3.55% | [4] -29.1% | [5] -9.55% | [6] -15.2%

O=C1CSC(c2c[nH]c3ccccc23)N1c1ccc(Cl)cc1 (stereo not drawn)
inactive: [1] -33.9% | [2] -25.5% | [3] -46.2% | [4] -3.55% | [5] -28.9% | [6] -30.4%

C#CC1(O)C2CCc3cc(OC)ccc3C2CCC1(C)C(=O)OC (stereo not drawn)
inactive: [1] 10.8% | [2] -0.2% | [3] 4.05% | [4] 6.85% | [5] -11.9% | [6] -11.6%

CC(C)N1C(=O)c2cccc(Cl)c2C1=O (tested in a mixture with another compound)
inactive: [1] 10.8% | [2] 4.1% | [3] 37.3% | [4] 37.6% | [5] -7.85% | [6] 1.4%

Cc1ccc(NC(=O)c2cccc(OP(=O)(O)Nc3ccc(C)cc3)c2)cc1
inactive: [1] -13.7% | [2] 2.7% | [3] 2.8% | [4] 17% | [5] -0.95% | [6] -17%

FC1=C(F)C2(F)C3CCC(O3)C2(F)C(Br)=C1F (stereo not drawn)
inactive: [1] -9.6% | [2] -3.3% | [3] 3.2% | [4] -1.35% | [5] -6.15% | [6] 4.5%

C/C(=N\N/C=N/S(=O)(=O)c1ccccc1)c1ccccc1
inactive: [1] -12.2% | [2] 4.55% | [3] -6.35% | [4] 5.6% | [5] 0.55% | [6] -1.55%

CCCCCCCc1nc(CCCCCCC)nc(CCCCCCC)n1
inactive: [1] 1.05% | [2] 12.9% | [3] 6% | [4] -15.1% | [5] 19.8% | [6] 12.6%

C=C(Br)CNC(=O)CCC(=O)NCC(=C)Br
inactive: [1] -27.5% | [2] -11.8% | [3] -3.35% | [4] -5.9% | [5] -21.4% | [6] -57.7%
